The record followed here is PubChem BioAssay AID2125 (NMMLSC, 2009).

The source made the active and inactive calls.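 How the source made its calls: active means combined score above 50, rising as EC50 falls below 10 µM and growth at top dose drops; inactive means the rest.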 Peptide text beside a SMILES is read from it. * marks the point of attachment. Cbz = O=C(OCc1ccccc1)*

In this assay the test system is YE3959. Kind of assay: yeast strain panel proliferation effects – secondary panel, OD600, 26S proteasome disassembly project, profiling panel (AID 2125). The note with it: S. cerevisiae strain panel, growth OD600, 6-8 h, at 100 µM, hits give low values.

For the compound `CC(=O)N1C(=O)C(=C2C=C(C)OC(C)=C2)c2ccccc21`, the percent response (growth) is 60.8% (inactive). On to `CC(C)C[C@@H](C=O)NC(=O)[C@H](CC(C)C)NC(=O)[C@H](CC(C)C)NC(=O)OCc1ccccc1` (Cbz-Leu-Leu-Leu-aldehyde), for which the percent response (growth) was 52.8% (inactive).
